# From PubChem BioAssay AID1035 (National Center for Advancing Translational Sciences (NCATS), 2008)
# A number with no mark means an inactive call. Active and inactive are the calls of the source. How the calls were made is not given here.
# Assay: HDAC Secondary Assay for qHTS Assay for Epigenetic Modulators
# Settings: HeLa nuclear extract HDAC activity, fluorogenic substrate, 20 min; at 48 µM; active compounds read low
# Text: NIH Molecular Libraries Screening Centers Network [MLSCN] NIH Chemical Genomics Center [NCGC] MLSCN Grant: 1 X01 MH079860-01 Assay Provider: Elisabeth D. Martinez, University of Texas SW Medical Center NCGC Assay Overview: This secondary assay characterizes selected actives identified in the qHTS of the Locus Derepression (LDR) assay (PubChem AID 597). The LDR assay detects the derepression of a GFP reporter that is stably integrated in a region of the genome of murine c127i mammary cells that is presumably silenced. Compounds that cause derepression of the locus to express GFP are identified by enumerating GFP positive cells using a laser-scanning microplate cytometer. Selected LDR actives were assayed for inhibition of histone deacetylase (HDAC) activity in HeLa nuclear extracts using a HDAC fluorometric kit (AK-500, Biomol International LP). This assay uses a substrate containing an acetylated lysine side chain that is deacetylated by HDAC enzymatic activity to generate a fluorophore.
# NCGC Assay Protocol Summary HeLa nuclear extracts and acetylated profluorescent substrate were incubated with vehicle, 0.5 uM TSA, or 48 uM indicated LDR compound for 20 min at ambient temperature and fluorescence was measured. Background-subtracted activity was expressed as a percent of uninhibited extract. Tests were performed in 25 uL volume in 384-well black plates using the HDAC assay kit AK-500 (Biomol International LP). For further details, see R.L. Johnson, W. Huang, A. Jadhav, C.P. Austin, J. Inglese, E.D. Martinez, A Quantitative High-Throughput Screen Identifies Potential Epigenetic Modulators of Gene Expression, Analytical Biochemistry (2007), doi: 10.1016/j.ab.2007.12.028
row,Compound,remaining HDAC activity
1,CC(/C=C/C(=O)NO)=C\[C@@H](C)C(=O)c1ccc(N(C)C)cc1,1% (active)
2,CN(C)C(=O)CSc1cccc2cccnc12,111%
3,O=C(CSc1cccc2cccnc12)N1CCCC1,120%
4,CCN1CSC(=S)N(CC)C1,103%
5,CCN(CC)c1ccc2cc(-c3nc4ccccc4[nH]3)c(=O)oc2c1,112%
6,COc1ccc(C(NC(=O)C(C)C)c2ccc3cccnc3c2O)cc1 (stereo not drawn),106%
7,CN1CCN(Cc2cc(Cl)c3cccnc3c2O)CC1,109%
8,CC(C)C(=O)NC(c1ccc(N(C)C)cc1)c1ccc2cccnc2c1O (stereo not drawn),99%
9,O=C(CSc1cccc2cccnc12)NCc1ccccc1,96%
10,CC(C)C(=O)NC(c1ccco1)c1ccc2cccnc2c1O (stereo not drawn),108%
11,CC(C)C(=O)NC(c1ccco1)c1cc([N+](=O)[O-])c2cccnc2c1O (stereo not drawn),112%
12,CN1C(=S)SC(c2ccccc2)N(C)C1c1ccccc1 (stereo not drawn),107%
13,O=Nc1ccc(O)c2ncccc12,84%
